Reference: PMC5540273 (PLoS ONE, 2017)

How the values were obtained:
Conditions in all cases: concentration: 1 μM,replicates: in singlicate; n = 1
NEK11 = tested on: NEK11
NEK1 = tested on: NEK1
NEK2 = tested on: NEK2
NEK3 = tested on: NEK3
NEK4 = tested on: NEK4
NEK5 = tested on: NEK5
NEK6 = tested on: NEK6
NEK7 = tested on: NEK7
NEK9 = tested on: NEK9
NIK = tested on: T1, NIK
T1 construct: gene MAP3K14
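Further: KINOMEscan kinase panel screen.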

Compound | %Inh (NEK11) [%] | %Inh (NEK1) [%] | %Inh (NEK2) [%] | %Inh (NEK3) [%] | %Inh (NEK4) [%] | %Inh (NEK5) [%] | %Inh (NEK6) [%] | %Inh (NEK7) [%] | %Inh (NEK9) [%] | %Inh (NIK) [%]
CNC(=O)c1ccccc1Sc1ccc2c(/C=C/c3ccccn3)n[nH]c2c1 | 0 | 0 | 5 | 32 | 0 | 11 | 0 | 26 | 1 | 0
NC(=O)c1cc(-c2ccccc2)cc2c(C3CCNCC3)c[nH]c12 [GSK301362] | 0 | 0 | 10 | 7 | 4 | 12 | 0 | 3 | 21 | 0
Cc1ccc2c(-c3ccncc3)c(-c3ccc(F)cc3)nn2c1.Cl [GW461484] | 21 | 0 | 0 | 0 | 11 | 4 | 0 | 0 | 0 | 4
CCn1c(-c2nonc2N)nc2c(C#CC(C)(C)O)nc(OCCN)cc21.Cl.Cl [GSK902056] | 3 | 0 | 13 | 4 | 20 | 0 | 0 | 0 | 0 | 63
CCN(CC)CCCCNc1ncc2cc(-c3c(Cl)cccc3Cl)c(NC(=O)NC(C)(C)C)nc2n1 | 0 | 43 | 11 | 29 | 0 | 0 | 38 | 0 | 0 | 0
O=C(NCCCN1CCOC1=O)c1cnc(NCc2cc(Cl)ccc2Cl)nc1NC1CCCC1 | 0 | 0 | 7 | 31 | 0 | 0 | 7 | 22 | 0 | 16
Cl.Oc1cc(-c2nc(-c3ccccc3)[nH]c2-c2ccncc2)ccc1Cl [SB-386023] | 18 | 0 | 0 | 0 | 10 | 0 | 28 | 14 | 0 | 1
CC(C)Nc1cc(-c2ccc3c(N)n[nH]c3c2)nc(N)n1 [GSK2221681] | 0 | 0 | 0 | 1 | 7 | 4 | 0 | 0 | 1 | 0
Cc1cc(C(=O)Nc2ccc(Oc3ccc4nc(NC(=O)C5CC5)cn4n3)cc2)nn1-c1ccccc1 | 0 | 1 | 10 | 0 | 0 | 0 | 10 | 0 | 0 | 0
Nc1nc(Nc2ccccc2)cc(-c2ccc3c(N)n[nH]c3c2)n1 [GSK2225749] | 11 | 0 | 14 | 0 | 5 | 0 | 0 | 0 | 11 | 20
CN(C)CC(O)COc1ccc(Nc2nccc(-c3cnn4nc(N5CCOCC5)ccc34)n2)cc1 (stereo not drawn) [GW767488] | 47 | 44 | 14 | 96.1 | 37 | 0 | 64 | 86 | 55 | 0
C[C@@H]1CCN(C(=O)CC#N)C[C@@H]1N(C)c1ncnc2[nH]ccc12 | 0 | 0 | 19 | 23 | 0 | 0 | 0 | 9 | 0 | 0
Cc1cc2cn[nH]c2cc1-c1cccc2c(N)c(C(N)=O)nnc12 | 27 | 0 | 12 | 33 | 18 | 2 | 17 | 0 | 15 | 40
Cl.Cl.NC[C@H](Cc1ccc(C(F)(F)F)cc1)NC(=O)c1cc(Br)c(-c2ccnc3[nH]ccc23)s1 [GSK1487252] | 0 | 15 | 0 | 23 | 4 | 4 | 0 | 0 | 3 | 0
Cc1ccc(-n2nc(C(C)(C)C)cc2NC(=O)Nc2ccc(OCCN3CCOCC3)c3ccccc23)cc1 [GW839464] | 0 | 2 | 0 | 9 | 0 | 21 | 0 | 0 | 0 | 0
CC(C)N1C(=O)Cc2cc(Nc3ncc(C(F)(F)F)c(NCc4cccc(S(C)(=O)=O)c4)n3)ccc21 | 0 | 0 | 0 | 37 | 0 | 1 | 0 | 12 | 2 | 0
C=CC(=O)Nc1cc2c(Nc3ccc(F)c(Cl)c3)ncnc2cc1OCCCN1CCOCC1 [GW781483] | 0 | 0 | 0 | 18 | 0 | 3 | 0 | 11 | 22 | 6
COc1ccc(C[C@@H](CN)NC(=O)c2cc(Br)c(-c3ccnc4[nH]ccc34)s2)cc1.Cl.Cl [GSK1389063] | 14 | 0 | 29 | 22 | 1 | 19 | 0 | 0 | 0 | 37
CCN(CC)CCOc1ccc(Nc2ncc3cc(-c4c(Cl)cccc4Cl)c(=O)n(C)c3n2)cc1 [SB-601273] | 98.5 | 34 | 99.5 | 26 | 0 | 35 | 44 | 0 | 20 | 31
C[C@@H](Oc1cc(-c2cnn(C3CCNCC3)c2)cnc1N)c1c(Cl)ccc(F)c1Cl | 0 | 0 | 0 | 24 | 20 | 0 | 14 | 35 | 26 | 0
Cc1occc1-c1nc(N)c(OC[C@@H](N)Cc2c[nH]c3ccccc23)cc1-c1cc2c(C)n[nH]c2cn1 [GSK1660450] | 0 | 46 | 6 | 0 | 0 | 29 | 0 | 100 | 67 | 78
C[C@H]1Oc2cc(cnc2N)-c2c(nn(C)c2C#N)CN(C)C(=O)c2ccc(F)cc21 | 0 | 0 | 22 | 29 | 0 | 0 | 0 | 28 | 3 | 3
Cl.Cl.Nc1nc(-c2ccc3c(N)n[nH]c3c2)cc(N2CCCC(NC(=O)c3ccccc3)C2)n1 (stereo not drawn) [GSK2286775] | 0 | 7 | 0 | 23 | 7 | 11 | 0 | 0 | 6 | 0
CN(C)CCOc1ccc(-c2cc(-c3c[nH]nc3-c3ccccn3)ccn2)cc1 [GW835314] | 25 | 0 | 3 | 33 | 0 | 0 | 10 | 8 | 11 | 44
Cl.Cl.NC[C@H](CC1CCCCC1)NC(=O)c1cc(Br)c(-c2ccnc3[nH]ccc23)s1 [GSK1581427] | 0 | 37 | 0 | 17 | 23 | 0 | 0 | 0 | 1 | 38
O=C(NCCNc1ccnc(NCc2ccc(F)cc2)n1)c1cc2ccccc2s1 [GSK1379944] | 0 | 0 | 4 | 11 | 19 | 85 | 0 | 0 | 0 | 0
Cc1n[nH]c2ccc(-c3cc(OC[C@@H](N)Cc4ccccc4)cnc3-c3ccoc3)cc12.O=C(O)C(F)(F)F.O=C(O)C(F)(F)F [GSK507358] | 0 | 1 | 0 | 0 | 0 | 0 | 0 | 11 | 30 | 87
